Data: PubChem BioAssay
Calls of active or inactive are those of the source. Unless noted, no rule for the calls is given here.

Key:
[1] = system: Wnt5a (protein binding on small-molecule microarray); experiment: small molecules binding Wnt5a protein – biophysical, small-molecule microarray, 635/667 nm fluorescence, primary screen (AID 1142); details: 635 nm fluorescence, higher = more signal;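 also: fluorescence read at 667 nm with signal to noise per printed feature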
[2] = ATP-based viability of Huh7 replicon cells – cell-based, CellTiter-Glo luminescence, basal, 48 h, cytotoxicity control for HCV replication inhibitor project, primary screen (AID 1143); details: higher = more signal, called active from +8 up or from −8 down;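 also: Huh7 hepatoma cells carrying a hepatitis C replication reporter with no stimulus; test concentration not given here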
[3] = Pseudomonas biofilm growth suppression – PAO1 strain, BacTiter-Glo luminescence, LB-PBS, primary screen (AID 1144); details: P. aeruginosa PAO1 biofilm, 12 h, higher = more signal
[4] = basal CRE-LacZ reporter activity in PC12 – cell-based, unstimulated, primary screen (AID 1145); details: no forskolin, luminescence, 4.5 h, higher = more signal, called active from +8 up or from −8 down
[5] = forskolin-driven CRE-LacZ activity in PC12 – cell-based, CRE-LacZ reporter, forskolin-stimulated, primary screen (AID 1146); details: luminescence, 4.5 h, higher = more signal, called active from +8 up or from −8 down;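 also: PC12 cells with 6xCRE LacZ reporter stimulated by forskolin 10 µM; beta-galactosidase reporter signal reflecting CREB driven transcription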
[6] = target: Streptavidin (Streptomyces avidinii) (UniProt P22629); experiment: compounds binding control protein streptavidin – biophysical, small-molecule microarray, 635/667 nm fluorescence, artefact control for SMM compound annotation, primary screen (AID 1147); details: higher = more signal;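 also: signal reflects streptavidin binding to arrayed compounds as a control protein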
Sequence of Streptavidin (Streptomyces avidinii) (P22629 whole entry, looked up): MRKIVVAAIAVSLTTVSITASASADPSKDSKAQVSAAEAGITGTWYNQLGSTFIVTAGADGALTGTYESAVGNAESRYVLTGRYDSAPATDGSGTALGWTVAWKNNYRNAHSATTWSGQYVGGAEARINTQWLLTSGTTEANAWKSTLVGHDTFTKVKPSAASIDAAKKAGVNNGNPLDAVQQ

[7] = probe aInhba binding on compound microarray – biochemical, small-molecule microarray, 635/667 nm fluorescence, primary screen (AID 1148); details: higher = more signal;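 also: score merges 667nm spot fluorescence with signal-to-noise for antibody binding to printed compounds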
Torsin-1A (Homo sapiens) [8] = target: Torsin-1A (Homo sapiens) (UniProt O14656); experiment: TOR1A wild-type binding on microarray – cell lysate, small-molecule microarray, lysate, 635/667 nm, primary screen (AID 1149); details: COS7 hTOR1A-WT lysate, 635 nm fluorescence, higher = more signal
Sequence of Torsin-1A (Homo sapiens) (O14656 whole entry, looked up): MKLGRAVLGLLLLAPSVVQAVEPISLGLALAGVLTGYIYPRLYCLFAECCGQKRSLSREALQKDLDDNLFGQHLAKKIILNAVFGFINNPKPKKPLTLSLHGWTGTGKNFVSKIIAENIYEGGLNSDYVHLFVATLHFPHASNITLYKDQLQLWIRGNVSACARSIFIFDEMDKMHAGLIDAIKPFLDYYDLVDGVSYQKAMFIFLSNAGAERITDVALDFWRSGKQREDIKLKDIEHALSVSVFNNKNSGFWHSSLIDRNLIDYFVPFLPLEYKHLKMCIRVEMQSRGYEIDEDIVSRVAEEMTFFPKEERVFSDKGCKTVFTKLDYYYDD

Torsin-1A (Homo sapiens) [9] = target: Torsin-1A (Homo sapiens) (UniProt O14656); experiment: torsin A mutant lysate binding on microarrays – cell lysate, small-molecule microarray, COS7 lysate, 635/667 nm fluorescence, primary screen (AID 1150); details: COS7 hTOR1A mutant lysate, 635 nm fluorescence, higher = more signal;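 also: score pools 667 nm emission and signal to noise measuring lysate protein binding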
[10] = system: Sonic hedgehog protein (Shh); experiment: Sonic hedgehog microarray binding compounds – biochemical, small-molecule microarray, 635/667 nm fluorescence, primary screen (AID 1151); details: 635 nm fluorescence, higher = more signal;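 also: Shh protein binding to compounds spotted on small-molecule microarray slides; score combines spot fluorescence intensity with signal-to-noise across triplicate slides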
[11] = optical density shifts of acrAB sulA E. coli – strain DRC41, OD650, 48 h, E. coli filamentation inducer project, primary screen (AID 1152); details: higher = more signal, called active from +8 up or from −8 down;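 also: E. coli MC1000 strain DRC41 lacking acrAB efflux pump and sulA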
[12] = probe aLefty1 binding on compound microarray – biochemical, small-molecule microarray, 635/667 nm fluorescence, primary screen (AID 1153); details: higher = more signal;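 also: score merges spot fluorescence with signal-to-noise ratio from the scanned slide images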
[13] = plasmodial surface anion channel blockers, osmotic lysis – cell-based, P. falciparum Indochina, OD700, 1 h, primary screen (AID 1154); details: P. falciparum Indochina infected RBC osmotic lysis, higher = more signal, called active from +8 up or from −8 down
[14] = plasmodial surface anion channel blockers, osmotic lysis – cell-based, P. falciparum Indochina, OD700, 2 h, primary screen (AID 1155);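 also: lysis reports solute entry through the parasite surface anion channel PSAC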; details: P. falciparum Indochina infected erythrocytes, higher = more signal, called active from +8 up or from −8 down
[15] = changes in parasitized red cell lysis, either direction – P. falciparum Indochina, OD700, 3 h, PSAC antagonist project, primary screen (AID 1156); details: P. falciparum-infected erythrocytes, osmotic lysis, higher = more signal, called active from +8 up or from −8 down
[16] = plasmodial surface anion channel blockers, osmotic lysis – cell-based, P. falciparum Indochina, OD700, 18 h, primary screen (AID 1157); details: P. falciparum Indochina infected erythrocytes, osmotic lysis OD700, 18 h; higher = more signal, called active from +8 up or from −8 down
[17] = S6 kinase pathway phospho-S6 level changes – cell-based, A549, cytoblot, luminescence, serum-stimulated, primary screen (AID 1158); details: 5 h, higher = more signal;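 also: serum-stimulated A549 lung adenocarcinoma cells; signal is phosphorylated S6 detected by cytoblot immunostaining with HRP secondary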
[18] = target: NADPH oxidase 2 (Homo sapiens) (UniProt P04839); experiment: compounds shifting NOX2 Amplex Red fluorescence – cell-based, HEK293-NOX2, PMA-stimulated, NOX inhibitor project, primary screen (AID 1159); details: 45 min, higher = more signal, called active from +8 up or from −8 down; also: test concentration not given here
Sequence of NADPH oxidase 2 (Homo sapiens) (P04839 whole entry, looked up): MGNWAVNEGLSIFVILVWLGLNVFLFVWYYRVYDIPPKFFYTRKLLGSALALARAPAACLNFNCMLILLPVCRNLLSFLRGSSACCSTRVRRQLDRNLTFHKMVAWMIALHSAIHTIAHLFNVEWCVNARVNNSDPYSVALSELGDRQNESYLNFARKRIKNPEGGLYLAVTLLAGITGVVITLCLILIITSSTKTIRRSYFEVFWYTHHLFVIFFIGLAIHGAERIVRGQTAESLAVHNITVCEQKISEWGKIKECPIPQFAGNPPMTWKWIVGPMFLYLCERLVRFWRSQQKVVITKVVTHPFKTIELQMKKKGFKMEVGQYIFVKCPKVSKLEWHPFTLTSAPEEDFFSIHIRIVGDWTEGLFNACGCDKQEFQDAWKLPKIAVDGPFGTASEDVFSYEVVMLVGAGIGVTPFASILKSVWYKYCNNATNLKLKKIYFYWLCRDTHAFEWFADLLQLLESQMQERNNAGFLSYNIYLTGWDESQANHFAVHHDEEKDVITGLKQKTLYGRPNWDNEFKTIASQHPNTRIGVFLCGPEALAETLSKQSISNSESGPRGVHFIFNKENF

[19] = target: NADPH oxidase 4 (Homo sapiens) (UniProt Q9NPH5); experiment: compounds shifting NOX4 Amplex Red fluorescence – cell-based, HEK293-NOX4, tetracycline-induced, NOX inhibitor project, primary screen (AID 1160); details: HEK293-NOX4, Amplex Red H2O2 fluorescence, 45 min; higher = more signal, called active from +8 up or from −8 down
Sequence of NADPH oxidase 4 (Homo sapiens) (Q9NPH5 whole entry, looked up): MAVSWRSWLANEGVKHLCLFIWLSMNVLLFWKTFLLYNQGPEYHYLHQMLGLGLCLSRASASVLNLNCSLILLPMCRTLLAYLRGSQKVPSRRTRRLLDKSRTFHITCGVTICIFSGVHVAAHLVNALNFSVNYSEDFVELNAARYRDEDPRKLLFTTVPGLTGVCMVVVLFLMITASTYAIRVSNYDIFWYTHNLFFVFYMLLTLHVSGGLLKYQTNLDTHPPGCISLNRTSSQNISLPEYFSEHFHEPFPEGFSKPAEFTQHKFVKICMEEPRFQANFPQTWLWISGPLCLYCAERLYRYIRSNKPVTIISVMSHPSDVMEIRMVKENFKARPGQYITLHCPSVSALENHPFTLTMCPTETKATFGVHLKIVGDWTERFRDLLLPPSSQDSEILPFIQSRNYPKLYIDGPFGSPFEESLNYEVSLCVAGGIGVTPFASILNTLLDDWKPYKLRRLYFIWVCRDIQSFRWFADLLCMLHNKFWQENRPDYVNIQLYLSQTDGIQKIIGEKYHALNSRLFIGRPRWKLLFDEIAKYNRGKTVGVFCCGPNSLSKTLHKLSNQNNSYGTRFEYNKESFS

[20] = target: NADPH oxidase 5 (Homo sapiens) (UniProt Q96PH1); experiment: compounds shifting NOX5 Amplex Red fluorescence – cell-based, HEK293-NOX5, NOX inhibitor project, primary screen (AID 1161); details: HEK293-NOX5, ionomycin, 45 min, higher = more signal
Sequence of NADPH oxidase 5 (Homo sapiens) (Q96PH1 whole entry, looked up): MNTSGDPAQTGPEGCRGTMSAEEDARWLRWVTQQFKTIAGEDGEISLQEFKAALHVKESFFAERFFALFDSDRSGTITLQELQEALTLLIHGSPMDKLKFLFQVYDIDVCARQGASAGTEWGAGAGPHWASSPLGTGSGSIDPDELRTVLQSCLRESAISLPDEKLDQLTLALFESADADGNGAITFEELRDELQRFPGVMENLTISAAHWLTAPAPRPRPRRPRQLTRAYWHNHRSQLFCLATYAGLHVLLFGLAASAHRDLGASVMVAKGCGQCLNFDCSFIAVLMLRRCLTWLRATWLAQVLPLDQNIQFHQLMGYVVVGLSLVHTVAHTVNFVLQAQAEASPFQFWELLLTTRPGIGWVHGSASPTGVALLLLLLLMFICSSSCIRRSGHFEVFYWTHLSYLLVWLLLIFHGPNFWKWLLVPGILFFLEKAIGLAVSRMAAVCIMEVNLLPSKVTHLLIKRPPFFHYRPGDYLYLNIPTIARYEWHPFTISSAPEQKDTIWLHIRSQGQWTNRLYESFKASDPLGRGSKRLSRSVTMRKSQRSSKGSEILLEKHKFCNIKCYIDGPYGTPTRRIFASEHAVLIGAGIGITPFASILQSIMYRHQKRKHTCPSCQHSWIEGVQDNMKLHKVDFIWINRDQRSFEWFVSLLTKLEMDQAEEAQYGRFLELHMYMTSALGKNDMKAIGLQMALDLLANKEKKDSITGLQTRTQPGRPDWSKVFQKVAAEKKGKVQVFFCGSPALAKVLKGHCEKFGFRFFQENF

Structure (SMILES) | composite z-score [1] | z-score [2] | z-score [3] | z-score [4] | z-score [5] | composite z-score [6] | composite z-score [7] | composite z-score (Torsin-1A (Homo sapiens) [8]) | composite z-score (Torsin-1A (Homo sapiens) [9]) | composite z-score [10] | z-score [11] | composite z-score [12] | z-score [13] | z-score [14] | z-score [15] | z-score [16] | z-score [17] | z-score [18] | z-score [19] | z-score [20]
COc1ccc([Si](C)(C)[C@H]2[C@H](CC(=O)N3CCC[C@H]3CO)O[C@@]3(C(=O)N(Cc4cccc(N5C(=O)c6cccc7cccc5c67)c4)c4ccccc43)[C@@H]2C)cc1 | 1.08 | -3.59 (inactive) | 0.346 (inactive) | 1.46 (inactive) | 1.16 (inactive) | 0.309 | 0.392 | 0.84 | 0.836 | 2.21 | -0.577 (inactive) | 0.302 | 7.61 (inactive) | 0.753 (inactive) | 0.442 (inactive) | 0.623 (inactive) | -0.366 | 1.35 (inactive) | -0.292 (inactive) | 4.06
C=CC[C@]1(C(=O)N2CCCCC2)N=C(c2ccc(OCCCO)cc2)O[C@H]1c1ccccc1 | 0.15 | -3.83 (inactive) | 0.351 (inactive) | 2.73 (inactive) | 0.0819 (inactive) | 0.224 | 0.573 | 0.29 | 1.11 | -0.328 | 0.573 (inactive) | 0.629 | 18.8 (active) | 3.99 (inactive) | 1.61 (inactive) | 1.11 (inactive) | -0.232 | 0.186 (inactive) | -0.0137 (inactive) | -1.71
CCCC=C(CCC)[C@@H](NC(=O)Oc1ccc(F)cc1)c1ccc(C(=O)OC)cc1 | 0.0931 | -3.08 (inactive) | -0.135 (inactive) | 0.194 (inactive) | 1.43 (inactive) | 1.55 | 0.329 | -0.0302 | 0.262 | -0.69 | -0.755 (inactive) | 0.221 | 0.454 (inactive) | 1.34 (inactive) | -1.54 (inactive) | 1.35 (inactive) | 0.298 | -0.395 (inactive) | -1.17 (inactive) | -0.592
CC(=O)N1Cc2ccccc2C[C@@]2(COC(c3ccc(OCCCO)cc3)=N2)C1=O | 0.36 | -2.57 (inactive) | -0.957 (inactive) | 1.82 (inactive) | -1.42 (inactive) | 1.23 | 0.407 | 0.135 | 0.997 | 0.504 | 2.48 (inactive) | 0.611 | 28.1 (active) | 13.4 (active) | 2.79 (inactive) | 1.7 (inactive) | 2.28 | -1 (inactive) | 1.74 (inactive) | -1.24
COc1ccc([Si](C)(C)[C@H]2[C@H](CCO)O[C@@]3(C(=O)N(C)c4c(Br)cc(C)cc43)[C@@H]2C)cc1 | -0.0092 | -8.05 (active) | -1 (inactive) | 15.2 (active) | -3.2 (inactive) | 0.0036 | -0.0523 | 1.15 | 0.105 | 1.29 | -1.28 (inactive) | 0.0486 | 7.79 (inactive) | 1.8 (inactive) | -2.17 (inactive) | 0.987 (inactive) | 0.0508 | -1.41 (inactive) | -1.15 (inactive) | -0.777
CC1(C)[C@@H]2CC(C(O)C3C=CC4C(=O)N(c5ccccc5)C(=O)C4N3Nc3ccccc3)=C[C@H]1C2 (stereo not given in full) | 0.0836 | 0.355 (inactive) | -0.959 (inactive) | 1 (inactive) | 0.874 (inactive) | 0.595 | 0.571 | -0.37 | -0.233 | -0.385 | -1.16 (inactive) | -0.012 | 4.78 (inactive) | 0.741 (inactive) | -0.343 (inactive) | 1.29 (inactive) | -1.04 | -1.47 (inactive) | -2.94 (inactive) | -3.08
COC(=O)[C@@]1(Cc2ccc(F)cc2)[C@H]2c3cc(C(=O)N(C)C)n(Cc4nc5ccccc5[nH]4)c3C[C@H]2CN1C(=O)c1ccccc1 | 0.507 | -0.574 (inactive) | 0.528 (inactive) | 1.53 (inactive) | 0.678 (inactive) | 0.711 | 0.348 | -0.806 | 0.484 | -0.586 | -0.827 (inactive) | -0.0297 | 20.5 (active) | 3.05 (inactive) | 1.13 (inactive) | 0.91 (inactive) | -0.377 | -0.0764 (inactive) | 0.32 (inactive) | -2.06
CCN(CC)c1ccc(N2CC=CC34O[C@@H]5/C=C\CCC(C)OC(=O)C5[C@H]3C(=O)N(C(CO)C(C)C)[C@@H]4C2=O)cc1 (stereo not given in full) | -0.443 | -0.122 (inactive) | 0.805 (inactive) | 0.337 (inactive) | 0.199 (inactive) | -0.826 | -0.108 | -0.918 | -1.32 | 0.661 | 0.295 (inactive) | 0.2 | 1.82 (inactive) | 0.585 (inactive) | 0.975 (inactive) | 0.674 (inactive) | -0.232 | 0.398 (inactive) | -0.502 (inactive) | 0.855
O=C(C1N=C(c2ccc(OCCCO)cc2)N(c2ccccc2)O1)N1CCOCC1 (stereo not given) | 0.427 | -3.19 (inactive) | -0.59 (inactive) | 0.185 (inactive) | -0.472 (inactive) | 0.637 | 0.0947 | 0.652 | 0.219 | 0.476 | 1.72 (inactive) | 0.0721 | 24.4 (active) | 4.44 (inactive) | -0.593 (inactive) | -0.121 (inactive) | 1.75 | -3.16 (inactive) | -0.258 (inactive) | -0.432
